This is an account of results in ChEMBL document CHEMBL1961873, “Compounds: GSK PKIS; Assays: Nanosyn kinase panel” (2012).

Assay [1] has as its target T1, Ephrin type-B receptor 2 (Homo sapiens) (UniProt P29323).
T1 sequence (whole entry): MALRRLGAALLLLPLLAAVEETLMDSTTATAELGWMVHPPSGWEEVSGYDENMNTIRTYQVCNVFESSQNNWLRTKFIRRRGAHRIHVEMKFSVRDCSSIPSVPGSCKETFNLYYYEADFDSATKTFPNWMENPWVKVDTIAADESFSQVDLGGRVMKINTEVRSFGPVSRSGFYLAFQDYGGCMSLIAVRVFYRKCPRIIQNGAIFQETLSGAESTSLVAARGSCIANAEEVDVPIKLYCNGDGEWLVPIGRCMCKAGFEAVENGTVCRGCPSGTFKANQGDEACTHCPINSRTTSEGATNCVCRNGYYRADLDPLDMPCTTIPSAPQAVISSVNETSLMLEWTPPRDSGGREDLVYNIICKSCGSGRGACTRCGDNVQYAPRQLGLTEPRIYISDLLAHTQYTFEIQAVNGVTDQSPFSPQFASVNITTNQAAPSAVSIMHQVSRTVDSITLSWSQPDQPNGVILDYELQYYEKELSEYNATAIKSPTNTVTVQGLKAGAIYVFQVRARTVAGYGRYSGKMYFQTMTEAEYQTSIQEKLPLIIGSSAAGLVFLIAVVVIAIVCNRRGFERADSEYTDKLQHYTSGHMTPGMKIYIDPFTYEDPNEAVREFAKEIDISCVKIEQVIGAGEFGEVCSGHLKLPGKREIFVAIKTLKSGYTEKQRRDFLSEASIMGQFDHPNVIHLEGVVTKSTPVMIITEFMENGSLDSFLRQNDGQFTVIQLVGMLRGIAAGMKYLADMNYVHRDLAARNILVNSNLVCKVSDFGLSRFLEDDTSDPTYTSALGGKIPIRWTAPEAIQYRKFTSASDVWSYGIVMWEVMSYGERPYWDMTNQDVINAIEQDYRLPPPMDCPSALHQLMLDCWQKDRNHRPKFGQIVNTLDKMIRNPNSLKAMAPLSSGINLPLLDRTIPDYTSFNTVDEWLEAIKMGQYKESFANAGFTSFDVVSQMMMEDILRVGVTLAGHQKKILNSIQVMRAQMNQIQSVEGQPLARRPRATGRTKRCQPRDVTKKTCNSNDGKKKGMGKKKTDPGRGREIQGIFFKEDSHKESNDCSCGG
Particulars: at 1 µM.

For assay [2], the target named is T2, Ephrin type-B receptor 3 (Homo sapiens) (UniProt P54753).
T2 sequence (whole entry): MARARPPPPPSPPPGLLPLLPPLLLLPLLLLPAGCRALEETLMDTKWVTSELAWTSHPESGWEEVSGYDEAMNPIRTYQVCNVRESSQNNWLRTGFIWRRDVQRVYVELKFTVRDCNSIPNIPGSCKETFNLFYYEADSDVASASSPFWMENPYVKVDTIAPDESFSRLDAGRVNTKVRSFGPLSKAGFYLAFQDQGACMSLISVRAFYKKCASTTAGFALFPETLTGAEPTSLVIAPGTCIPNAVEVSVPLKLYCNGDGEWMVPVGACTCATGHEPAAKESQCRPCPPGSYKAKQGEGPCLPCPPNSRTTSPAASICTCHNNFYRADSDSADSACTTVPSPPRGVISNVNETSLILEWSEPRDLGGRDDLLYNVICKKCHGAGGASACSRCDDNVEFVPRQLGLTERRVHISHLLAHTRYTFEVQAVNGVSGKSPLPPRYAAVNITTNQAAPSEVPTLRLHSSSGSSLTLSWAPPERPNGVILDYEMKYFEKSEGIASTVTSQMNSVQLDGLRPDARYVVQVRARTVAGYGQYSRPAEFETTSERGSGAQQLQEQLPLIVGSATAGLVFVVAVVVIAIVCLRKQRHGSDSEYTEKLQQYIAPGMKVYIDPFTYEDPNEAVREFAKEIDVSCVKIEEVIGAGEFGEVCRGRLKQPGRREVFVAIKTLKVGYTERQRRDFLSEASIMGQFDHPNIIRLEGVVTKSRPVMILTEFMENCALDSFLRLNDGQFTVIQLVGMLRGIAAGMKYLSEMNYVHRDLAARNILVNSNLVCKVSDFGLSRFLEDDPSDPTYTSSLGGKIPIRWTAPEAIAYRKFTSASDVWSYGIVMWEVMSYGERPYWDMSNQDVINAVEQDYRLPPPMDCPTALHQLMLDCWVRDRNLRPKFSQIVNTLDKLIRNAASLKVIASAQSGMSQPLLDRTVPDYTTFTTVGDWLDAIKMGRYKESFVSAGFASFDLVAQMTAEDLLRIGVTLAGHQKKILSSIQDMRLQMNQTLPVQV
Particulars: at 0.1 µM.

Assay [3] concerns the target T2, Ephrin type-B receptor 3 (Homo sapiens). Particulars: at 1 µM.
Assay [4] addresses T3, Ephrin type-B receptor 4 (Homo sapiens) (UniProt P54760).
T3 sequence (whole entry): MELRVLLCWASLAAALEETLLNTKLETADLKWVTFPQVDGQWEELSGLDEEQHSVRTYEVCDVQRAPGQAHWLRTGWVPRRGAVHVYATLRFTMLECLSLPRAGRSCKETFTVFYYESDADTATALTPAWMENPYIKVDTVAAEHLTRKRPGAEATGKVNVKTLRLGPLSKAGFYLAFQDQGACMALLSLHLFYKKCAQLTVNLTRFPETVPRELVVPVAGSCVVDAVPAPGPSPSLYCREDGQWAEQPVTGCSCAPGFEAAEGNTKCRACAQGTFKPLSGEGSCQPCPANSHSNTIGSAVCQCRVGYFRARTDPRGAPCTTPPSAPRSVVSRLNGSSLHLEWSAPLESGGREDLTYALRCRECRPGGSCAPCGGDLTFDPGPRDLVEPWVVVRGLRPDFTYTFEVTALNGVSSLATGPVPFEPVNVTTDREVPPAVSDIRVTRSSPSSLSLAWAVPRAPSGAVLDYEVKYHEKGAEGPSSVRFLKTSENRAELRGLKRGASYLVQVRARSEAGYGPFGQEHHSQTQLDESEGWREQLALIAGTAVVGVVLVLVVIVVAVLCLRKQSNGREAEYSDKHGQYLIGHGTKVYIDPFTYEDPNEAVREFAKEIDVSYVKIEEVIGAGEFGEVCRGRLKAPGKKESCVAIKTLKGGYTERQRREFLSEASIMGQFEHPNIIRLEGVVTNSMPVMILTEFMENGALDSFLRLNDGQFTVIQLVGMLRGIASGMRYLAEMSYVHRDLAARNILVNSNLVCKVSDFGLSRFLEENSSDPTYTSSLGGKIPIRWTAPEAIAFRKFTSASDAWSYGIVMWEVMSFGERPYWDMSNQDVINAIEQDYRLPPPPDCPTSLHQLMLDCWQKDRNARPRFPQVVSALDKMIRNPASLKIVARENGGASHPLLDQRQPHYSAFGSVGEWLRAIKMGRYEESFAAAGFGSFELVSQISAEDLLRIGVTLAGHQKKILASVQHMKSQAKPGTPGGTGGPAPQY
Particulars: at 0.1 µM.

Assay [5] has as its target T3, Ephrin type-B receptor 4 (Homo sapiens). Particulars: at 1 µM.
Assay [6] addresses Receptor tyrosine-protein kinase erbB-2 (Homo sapiens) (UniProt P04626). As to conditions: at 0.1 µM.
Assay [7] shares this target. As to conditions: at 1 µM.
Assay [8] addresses Receptor tyrosine-protein kinase erbB-4 (Homo sapiens) (UniProt Q15303). Particulars: at 0.1 µM.
Assay [9] shares this target. Particulars: at 1 µM.
Assay [10] addresses Tyrosine-protein kinase Fer (Homo sapiens) (UniProt P16591). As to conditions: at 0.1 µM.

Receptor tyrosine-protein kinase erbB-2 (Homo sapiens), sequence (P04626 whole entry): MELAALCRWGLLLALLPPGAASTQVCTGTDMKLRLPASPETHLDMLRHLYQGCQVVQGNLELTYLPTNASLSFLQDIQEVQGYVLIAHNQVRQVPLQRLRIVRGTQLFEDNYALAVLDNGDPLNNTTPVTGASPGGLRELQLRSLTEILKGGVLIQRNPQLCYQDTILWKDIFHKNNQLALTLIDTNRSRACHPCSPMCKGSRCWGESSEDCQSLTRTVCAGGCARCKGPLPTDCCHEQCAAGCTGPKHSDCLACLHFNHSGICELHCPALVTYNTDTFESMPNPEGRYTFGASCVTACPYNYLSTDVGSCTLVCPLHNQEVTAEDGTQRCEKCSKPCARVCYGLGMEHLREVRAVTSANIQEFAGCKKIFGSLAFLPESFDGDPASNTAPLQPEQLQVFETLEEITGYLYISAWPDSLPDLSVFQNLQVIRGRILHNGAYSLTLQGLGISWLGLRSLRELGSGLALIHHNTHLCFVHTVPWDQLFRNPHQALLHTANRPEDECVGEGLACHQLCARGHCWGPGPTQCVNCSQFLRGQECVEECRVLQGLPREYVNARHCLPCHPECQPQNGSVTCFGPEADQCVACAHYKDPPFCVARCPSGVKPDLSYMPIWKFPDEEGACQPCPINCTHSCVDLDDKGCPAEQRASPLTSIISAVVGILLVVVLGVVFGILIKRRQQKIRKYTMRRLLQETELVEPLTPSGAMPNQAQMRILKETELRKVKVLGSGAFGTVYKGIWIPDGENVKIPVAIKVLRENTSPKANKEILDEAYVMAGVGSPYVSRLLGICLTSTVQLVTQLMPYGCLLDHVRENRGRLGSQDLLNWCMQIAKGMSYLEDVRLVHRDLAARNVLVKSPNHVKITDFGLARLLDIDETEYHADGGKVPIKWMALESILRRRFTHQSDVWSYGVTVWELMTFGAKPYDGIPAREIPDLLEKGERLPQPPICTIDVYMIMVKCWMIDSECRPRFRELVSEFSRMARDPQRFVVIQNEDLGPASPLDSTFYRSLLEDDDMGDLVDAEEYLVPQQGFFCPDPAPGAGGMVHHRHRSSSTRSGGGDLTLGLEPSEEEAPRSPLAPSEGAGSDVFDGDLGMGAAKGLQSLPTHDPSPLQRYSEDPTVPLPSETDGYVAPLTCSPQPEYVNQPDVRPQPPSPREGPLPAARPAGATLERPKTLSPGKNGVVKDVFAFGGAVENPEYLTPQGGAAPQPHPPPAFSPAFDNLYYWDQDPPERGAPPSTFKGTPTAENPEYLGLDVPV
Tyrosine-protein kinase Fer (Homo sapiens), sequence (P16591 whole entry, looked up): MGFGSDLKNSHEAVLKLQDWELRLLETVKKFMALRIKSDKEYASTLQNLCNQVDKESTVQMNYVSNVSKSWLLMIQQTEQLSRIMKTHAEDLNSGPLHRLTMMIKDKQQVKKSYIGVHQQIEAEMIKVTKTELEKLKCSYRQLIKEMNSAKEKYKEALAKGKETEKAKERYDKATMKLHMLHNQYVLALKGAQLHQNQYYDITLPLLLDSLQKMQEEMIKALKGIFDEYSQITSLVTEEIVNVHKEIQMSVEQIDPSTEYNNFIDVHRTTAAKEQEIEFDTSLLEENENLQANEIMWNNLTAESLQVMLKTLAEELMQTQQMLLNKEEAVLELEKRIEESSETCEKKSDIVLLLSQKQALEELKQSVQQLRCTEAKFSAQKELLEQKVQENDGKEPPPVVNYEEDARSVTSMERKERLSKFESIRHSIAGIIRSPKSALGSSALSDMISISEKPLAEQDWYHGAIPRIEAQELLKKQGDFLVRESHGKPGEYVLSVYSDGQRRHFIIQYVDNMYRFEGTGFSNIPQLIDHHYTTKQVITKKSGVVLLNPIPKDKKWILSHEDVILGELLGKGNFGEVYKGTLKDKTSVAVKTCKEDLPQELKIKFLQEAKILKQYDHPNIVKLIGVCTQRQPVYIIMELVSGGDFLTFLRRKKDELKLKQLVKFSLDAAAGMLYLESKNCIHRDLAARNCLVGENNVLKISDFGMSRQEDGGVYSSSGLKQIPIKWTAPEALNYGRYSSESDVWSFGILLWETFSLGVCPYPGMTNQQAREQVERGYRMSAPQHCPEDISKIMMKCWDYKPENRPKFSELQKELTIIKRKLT
Receptor tyrosine-protein kinase erbB-4 (Homo sapiens), sequence (Q15303 whole entry): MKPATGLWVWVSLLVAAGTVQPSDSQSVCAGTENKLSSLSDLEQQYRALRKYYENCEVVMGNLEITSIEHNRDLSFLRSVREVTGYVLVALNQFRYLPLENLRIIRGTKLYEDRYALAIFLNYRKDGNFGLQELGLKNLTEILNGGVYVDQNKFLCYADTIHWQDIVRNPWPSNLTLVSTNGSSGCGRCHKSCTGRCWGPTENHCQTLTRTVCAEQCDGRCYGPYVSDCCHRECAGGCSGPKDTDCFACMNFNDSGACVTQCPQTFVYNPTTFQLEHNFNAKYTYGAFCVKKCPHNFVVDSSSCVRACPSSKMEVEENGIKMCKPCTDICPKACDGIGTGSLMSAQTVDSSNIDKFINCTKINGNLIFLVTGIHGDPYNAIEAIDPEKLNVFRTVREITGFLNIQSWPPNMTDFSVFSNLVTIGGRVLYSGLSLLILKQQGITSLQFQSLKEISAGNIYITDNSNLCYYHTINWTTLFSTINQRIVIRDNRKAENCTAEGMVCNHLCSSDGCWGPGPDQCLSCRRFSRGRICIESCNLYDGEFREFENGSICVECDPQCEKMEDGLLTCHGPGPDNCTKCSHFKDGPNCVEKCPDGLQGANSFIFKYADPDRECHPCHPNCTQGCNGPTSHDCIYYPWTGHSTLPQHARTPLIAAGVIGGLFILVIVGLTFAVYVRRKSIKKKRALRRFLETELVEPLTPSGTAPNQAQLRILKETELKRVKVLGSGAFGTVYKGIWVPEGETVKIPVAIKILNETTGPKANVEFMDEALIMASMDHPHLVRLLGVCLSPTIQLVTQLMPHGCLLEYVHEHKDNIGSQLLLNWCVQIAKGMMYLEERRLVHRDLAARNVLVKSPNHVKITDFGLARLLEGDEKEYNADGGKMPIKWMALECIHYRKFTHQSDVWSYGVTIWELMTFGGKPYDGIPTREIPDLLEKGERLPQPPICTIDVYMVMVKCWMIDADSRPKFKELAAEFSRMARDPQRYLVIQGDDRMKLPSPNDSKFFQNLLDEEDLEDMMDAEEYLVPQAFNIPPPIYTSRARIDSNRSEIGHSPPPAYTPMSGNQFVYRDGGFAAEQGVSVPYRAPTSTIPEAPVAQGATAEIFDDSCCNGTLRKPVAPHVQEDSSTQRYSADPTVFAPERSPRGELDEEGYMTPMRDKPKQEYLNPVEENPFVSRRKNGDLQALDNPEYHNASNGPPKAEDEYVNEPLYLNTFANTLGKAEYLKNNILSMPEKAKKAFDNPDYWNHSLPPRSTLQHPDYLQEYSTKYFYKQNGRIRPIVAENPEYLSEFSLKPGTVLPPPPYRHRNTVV

The term inhibition denotes the drop in the measured response relative to a control, in per cent. For `CN1CCN(C(=O)c2ccc(NC(=O)Nc3ccc(N(C)c4ccnc(Nc5ccc(CS(C)(=O)=O)cc5)n4)cc3)cc2)CC1`, the inhibition turned out to be 34.3% in [1]; 2.73% in assay [2]; 3.2% in assay [3]; 2.21% in [4]; 11% in [5]; 0.08% in assay [6]. Also, the inhibition is 3.94% in [7], 7.39% in assay [8], 17.1% in assay [9] and 16.2% in assay [10].
For `Cc1cc(O)cc(C)c1/C=C/c1cncc(C(=O)N(C)C)c1`, the inhibition in assay [1] worked out at 22.5%; in assay [2] it was 5.26%; in assay [3], 5.69%; in assay [4] it was 3.23%; in assay [5], 7.53%; in assay [6], 1.35%. Besides, the inhibition is -0.95% in assay [7], 9.24% in assay [8], 7.51% in assay [9] and 3.43% in assay [10].
On to `COc1ccc(-c2nn3ncccc3c2-c2ccnc(Nc3cccc(C(F)(F)F)c3)n2)cc1`, for which the inhibition amounted to 6.69% in [1]; 3.95% in assay [2]; 4.5% in [3]; 0.66% in assay [4]; 5.01% in [5]; 3.15% in [6]. For the same molecule, the inhibition worked out at 9.69% in assay [7], 25.8% in assay [8], 83.1% in [9] and 0.8% in assay [10].
As for `N#Cc1c(NC(=O)c2ccccc2F)sc2c1CCCC2`, the inhibition is -0.34% in assay [1]; 3.63% in [2]; 0.77% in [3]; -2.29% in assay [4]; 0.07% in assay [5]; -3.55% in assay [6]. The inhibition was 1.39% in [7], -2.08% in [8], 0.66% in [9] and -1.19% in [10].
In the case of `CN(C)CCCn1c(-c2nonc2N)nc2cnccc21`, the inhibition was determined as 5.68% in assay [1]; 5.3% in assay [2]; 2.05% in assay [3]; 3.38% in assay [4]; 2.2% in [5]; 5.72% in assay [6]. Besides, the inhibition in assay [7] was 4.73%; in [8] it was 17.3%; in [9] it was 16.3%; in assay [10] it was 1.8%.
Regarding `COc1cc2ncn(-c3cc(OCc4ccccc4S(C)(=O)=O)c(C#N)s3)c2cc1OC`, the inhibition in assay [1] stood at 36%; in [2] it was 5.99%; in [3], 4.4%; in assay [4] it was 4.74%; in assay [5] it was 17.1%; in assay [6] it was 0.83%. Besides, the inhibition in assay [7] is -1.42%; in assay [8] it was 8.79%; in assay [9], 8.72%; in [10], 6.67%.
As for `O=C1Nc2ccccc2/C1=C/Nc1ccc2[nH]c(=O)[nH]c2c1`, the inhibition came to 20.6% in assay [1]; 6.46% in assay [2]; 5.55% in assay [3]; 5.44% in assay [4]; 5.98% in [5]; 3.93% in [6]. The inhibition in [7] was determined as 2.8%; in assay [8], 9.76%; in assay [9] it was 15.3%; in assay [10], 3.27%.
In the case of `COc1cc2ncnc(Nc3ccc4c(cnn4Cc4ccccc4)c3)c2cc1OC`, the inhibition turned out to be 7.52% in assay [1]; 2.93% in [2]; 4.39% in [3]; 1.36% in [4]; 2.63% in assay [5]; 32.4% in assay [6]. In addition, the inhibition in assay [7] turned out to be 83%; in assay [8], 83.7%; in assay [9], 94%; in assay [10], 0.84%.
